From PubChem BioAssay (NCATS)
Values joined by “and” are separate entries in the source; they are usually repeats but may differ in a detail not shown here. Equal entries are not always repeated. Records with an inconclusive call do not appear. Where a call stands in place of a potency, no number is given. Active and inactive are the calls of the source. Calls come from the whole dose curve.

test: Primary qHTS to identify inhibitors of SARS-CoV-2 cell entry (AID 1645846); conditions: SARS-CoV-2 pseudovirus cell entry assay, luminescence; activity change, negative = inhibition: at 57.1 µM (top of the series) unless noted; series mostly up to 57.1 µM; note: nearly all actives have a fitted effect of over 45% in size
Description: Assay Provider: Wei Zheng, Ph.D.
National Center for Advancing Translational Sciences, National Institute of Health, Rockville, MD.
SARS-CoV-2 spike protein, within the viral envelope, mediates viral attachment and infection of host cells. The SARS-CoV-2 spike protein specifically binds to the host receptor ACE2 (Angiotensin-converting enzyme 2). This interaction promotes endocytosis of the viral particle, additional events lead to viral-host cell membrane fusion and release of the viral contents, allowing viral replication.
While SARS-CoV-2 requires BSL-3 facilities for live virus work, pseudotyped partices (PP) that incorporate SARS-CoV-2 spike proteins without replication elements could facilitate studies on viral entry mechanisms in a BSL-2 setting. This PP cell entry assay could also enable screening of small molecule compound libraries in BSL-2 setting to identify inhibitors of SARS-CoV-2 cell entry.
PROTOCOL TABLE (format as described by Inglese J, Shamu CE and Guy RK. 2007)
SEQUENCE No. (e.g., 1, 2, 3, etc.); […] (e.g., Cells, Incubation, Reagent, etc.); VALUE and DESCRIPTION.
1. Cells. Seed 1500 HEK293-ACE2 cells (Expi293F with stable expression of human ACE2) in 2 uL/well media (DMEM, 10% FBS, 1x L-glutamine, 1x Pen/Strep, 1 ug/ml puromycin) in white 1536-well assay plates (Greiner #782073).
2. Incubation. Incubate at 37C with 5% CO2 overnight (~16 h).
3. Compounds. Dispense 23 nL/well compounds in DMSO via pin transfer.
4. Incubation. Incubate for 1 hr at 37C 5% CO2.
5. Reagent. Dispense 2 uL/well of SARS-CoV-2-S pseudotyped particles. [a] PPs are produced with murine leukemia virus pseudotyping. [b] SARS-CoV-2-S is Wuhan-Hu-1 sequence (BEI #NR-52420) with C-terminal 19 amino acid truncation.
6. Centrifuge. […]
7. Incubation. Incubate at for 48 hr at 37C 5% CO2
8. Centrifuge. Remove supernatant with gentle centrifugation using a Blue Washer (BlueCat Bio).
9. Reagent. Dispense 4 uL/well of Bright-Glo Luciferase detection reagent (Promega #E2620).
10. Incubation. Incubate for 5 min at room temperature.
11. Detection. Read luminescence signal (Viewlux plate reader, PerkinElmer). Data was normalized with wells containing SARS-CoV-2-S PP as 100%, and wells containing bald PP (no fusion protein) as 0%.

Compound | activity change, negative = inhibition | Potency
O=C(C1CCCCC1)N1CC(=O)N2CCCc3ccccc3C2C1 (stereo unspecified) | 0.685% | –
O=C(COCCOCCOCC(=O)Nc1c(I)cc(I)c(C(=O)O)c1I)Nc1c(I)cc(I)c(C(=O)O)c1I | – | inactive
CC(=O)N(c1onc(C)c1C)S(=O)(=O)c1ccc(N)cc1 | – | inactive
N#CSCC(=O)O | – | inactive
CCN(Cc1ccncc1)C(=O)C(CO)c1ccccc1 (stereo unspecified) | – | inactive
CC1COc2c(N3CCN(C)CC3)c(F)cc3c(=O)c(C(=O)O)cn1c23 (stereo unspecified) | -0.258% | –
Cc1c[nH]c2ccccc12 | -24.2% | –
CCCCCCCCCCCCCCCC(=O)OC(C)C | – | inactive
CCOC(=O)c1ccc(O)cc1 | – | inactive
Cn1nnc2c(C(N)=O)ncn2c1=O | -15.9% and -14.8% | –
CCc1oc2ccccc2c1C(=O)c1cc(I)c(O)c(I)c1 | -21.9% | –
Nc1ccc(S(=O)(=O)c2ccc(N)cc2)cc1 | – | inactive
NC(=O)NC1NC(=O)NC1=O (stereo unspecified) | – | inactive
CCOC(=O)[C@H](CCc1ccccc1)N[C@@H](C)C(=O)N1CCC[C@H]1C(=O)O | -3.71% and -6.05% | –
CCOC(=O)c1ccc(N)cc1 | – | inactive
CCc1cc(C(N)=S)ccn1 | -20.7% | inactive
Cc1cc(NS(=O)(=O)c2ccc(N)cc2)nc(C)n1 | -52.4% | –
Cc1cnc(NC(=O)C2=C(O)c3ccccc3S(=O)(=O)N2C)s1 | -28.9% | inactive
CC(=O)O[C@@H]1C(=O)O[C@@H]2[C@H]1OC(=O)[C@@H]2OC(C)=O | -38.2% | –

Compound | activity change, negative = inhibition | Potency
Cc1ccc(C(=O)C(=O)O)cc1C | -19.4% | –
C[C@]12CCC(=O)C=C1CC[C@H]1[C@@H]3CC[C@](O)(C(=O)CO)[C@@]3(C)C[C@H](O)[C@@]12F | -15.9% | –
CC(=O)NCc1c(I)c(NC(C)=O)c(I)c(C(=O)O)c1I | – | inactive
CC(=O)OCC(=O)[C@@]1(O)CC[C@H]2[C@@H]3CCC4=CC(=O)CC[C@]4(C)[C@H]3C(=O)C[C@@]21C | -2.62% and -39.8% | –
CCCCCCCCCCOc1cc2c(=O)c(C(=O)OCC)c[nH]c2cc1OCC | -22.6% [at 5.25 µM] | –
CC(C)Cc1ccc(CC(=O)O)cc1 | – | inactive
O=C(/C=C/c1ccccc1)OCc1ccccc1 | -14.8% | –
C[C@]12CCC(=O)C=C1CC[C@@H]1[C@@H]2CC[C@]2(C)C(=O)CC[C@@H]12 | – | inactive
CC1CC(OC(=O)c2ccccc2O)CC(C)(C)C1 (stereo unspecified) | – | inactive
C[C@@H](N)[C@@H](O)c1ccccc1 | – | inactive
O=C(Nc1ccc(Br)cc1)c1cc(Br)cc(Br)c1O | – | inactive
O=C(O)CN(CCN(CC(=O)O)CC(=O)O)CCN(CC(=O)O)CC(=O)O | – | inactive
CC(=O)Nc1ccc(CC(=O)O)cc1 | – | inactive
CC(=O)c1ccc(S(=O)(=O)NC(=O)NC2CCCCC2)cc1 | 4.85% | –
CC(=O)Oc1cccc(O)c1 | -13.8% | –
O=C(O)Cc1cccc(-c2cc(CCCCCCc3ccc(O[C@H]4O[C@H](CO)[C@@H](O)[C@H](O)[C@@H]4O)c(-c4cccc(CC(=O)O)c4)c3)ccc2O[C@H]2O[C@H](CO)[C@@H](O)[C@H](O)[C@@H]2O)c1 | -14.7% [at 0.702 µM] | –
CC(=O)OCC(=O)[C@@]1(O)[C@H](OC(C)=O)C[C@H]2[C@@H]3CCC4=CC(=O)C=C[C@]4(C)[C@@]3(F)[C@@H](O)C[C@@]21C | – | inactive
CC(C)c1cccc(C(C)C)c1O | -52.4% | –
CC(C)(C)C(=O)Oc1ccc(S(=O)(=O)Nc2ccccc2C(=O)NCC(=O)O)cc1 | -32.8% | inactive
